Compound activity deposited in PubChem by several laboratories.
PAFAH1B2 FP inh = PAFAH1B2 enzyme inhibitors, primary screen, biochemical, fluorescence polarization, human. Platelet-activating factor acetylhydrolase IB subunit alpha2 (Homo sapiens), P68402. recombinant PAFAH1B2, FP-rhodamine activity probe. inhibition, % at 3.39 µM. 1.2% of 340,000 active;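 active = inhibition above the mean of all tested compounds plus 3 SD, cut at about 24% in these data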
pPAFAH FP inh = pPAFAH enzyme inhibitors, primary screen, biochemical, fluorescence polarization, human. recombinant pPAFAH, FP-rhodamine probe fluorescence polarization. inhibition, % at 3.39 µM. 1.5% of 330,000 active;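 active = inhibition above the mean inhibition across the screen plus 3 SD, cut at about 25% in these data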;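 note: inhibitors block binding of the rhodamine activity-based probe so polarization drops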
PAFAH1B3 inh = PAFAH1B3 enzyme inhibitors, primary screen, biochemical, fluorescence polarization, human; Platelet-activating factor acetylhydrolase IB subunit alpha1 (Homo sapiens), Q15102; recombinant PAFAH1B3, FP-rhodamine probe; inhibition, % at 3.39 µM; 0.28% of 340,000 active;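 active = inhibition above the screen-wide average of all tested compounds plus 3 SD, cut at about 25% in these data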
Target sequence (Q15102 whole entry, looked up): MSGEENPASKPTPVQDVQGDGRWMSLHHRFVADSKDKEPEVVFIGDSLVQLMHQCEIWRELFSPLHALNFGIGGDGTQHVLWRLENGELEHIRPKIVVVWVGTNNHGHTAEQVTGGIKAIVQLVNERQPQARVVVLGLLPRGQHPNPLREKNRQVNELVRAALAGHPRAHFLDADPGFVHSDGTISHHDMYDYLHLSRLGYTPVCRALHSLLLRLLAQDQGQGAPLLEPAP
ATG4B inhibitor = ATG4B protease inhibitors, primary screen, biochemical, fluorescence, uHTS. Cysteine protease ATG4B (Homo sapiens), Q9Y4P1. ATG4B cleavage of LC3-PLA2, NBD-HPC fluorescence, 1 h. inhibition, % at 8.33 µM. 0.51% of 340,000 active. AID 504462, 2011; in the data active = inhibition above about 40%
Target sequence (Q9Y4P1 whole entry, looked up): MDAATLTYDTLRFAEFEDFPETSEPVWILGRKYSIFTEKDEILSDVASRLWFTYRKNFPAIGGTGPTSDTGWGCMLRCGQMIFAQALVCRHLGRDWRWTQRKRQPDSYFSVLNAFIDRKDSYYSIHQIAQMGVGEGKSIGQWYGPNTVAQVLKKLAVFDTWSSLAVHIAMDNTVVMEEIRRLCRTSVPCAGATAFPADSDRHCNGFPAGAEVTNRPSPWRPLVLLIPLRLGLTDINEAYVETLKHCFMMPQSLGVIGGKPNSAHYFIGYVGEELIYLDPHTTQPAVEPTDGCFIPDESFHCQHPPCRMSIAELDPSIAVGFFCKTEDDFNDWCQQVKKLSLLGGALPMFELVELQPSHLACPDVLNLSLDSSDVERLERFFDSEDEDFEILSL
DAGLB inh = DAGLB lipase inhibitors, primary screen, biochemical, fluorescence, HTS | 0.059% of 340,000 active | Diacylglycerol lipase-beta (Homo sapiens), Q8NCG7 | HEK293T DAGLB membrane lysate, EnzChek fluorogenic substrate | AID 504411, 2011 | inhibition, % at 5.17 µM; in the data active = inhibition above about 34%
PAFAH2 FP inh = PAFAH2 enzyme inhibitors, primary screen, biochemical, fluorescence polarization, human; Platelet-activating factor acetylhydrolase 2, cytoplasmic (Homo sapiens), Q99487; recombinant PAFAH2, FP-rhodamine activity probe; inhibition, % at 3.39 µM; 0.99% of 340,000 active;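 active = inhibition above the mean over all tested compounds plus 3 SD, cut at about 30% in these data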;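 note: inhibitors block probe labeling of enzyme so polarization drops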
Of the large screens only hits and unclear results are named; the others gave an inactive call. A selection: hits, their analogues and other compounds. The true share with any hit is near 3%.

C[C@@H]1CN([C@H](C)CO)C(=O)CCCn2nncc2CO[C@H]1CN(C)S(C)(=O)=O	none (no result: PAFAH1B2 FP inh, pPAFAH FP inh, PAFAH1B3 inh, ATG4B inhibitor, PAFAH2 FP inh)
CC[C@H](C)Cc1cn([C@@H](CCCN=C(NC(=O)OC(C)(C)C)NC(=O)OC(C)(C)C)C(=O)NCCCCCCCCCCC(=O)N2CCN(C(=O)OC(C)(C)C)CC2)nn1	PAFAH1B3 inh 26.7
CC(=O)Nc1ccc(S(=O)(=O)N(C)c2ccc(OCC(=O)Nc3ccccc3C(C)=O)cc2)cc1	none (no result: pPAFAH FP inh)
Cc1nnc(SCc2ccccc2)[nH]c1=O	pPAFAH FP inh 34
Cc1cccc(N2CCN(C(=O)c3cc4n(n3)C(C(F)(F)F)CC(c3ccco3)N4)CC2)c1C (stereo not drawn)	pPAFAH FP inh 34
CNC(=O)NC(=O)C(C)OC(=O)c1ccc(Cl)c(S(=O)(=O)Nc2ccc(F)cc2)c1 (stereo not drawn)	pPAFAH FP inh 28.9
CCCN1CCN(C(=O)c2ccc3nc(CC)c(CC)nc3c2)CC1	none
Cc1cc(C)n(-c2ccc(C(=O)OCC(=O)NCc3ccc(F)cc3)cc2)n1	pPAFAH FP inh 28
Cc1ccc(-n2nnnc2SCC(=O)N2CCc3ccccc3C2)cc1	none
COc1cc(/C=N/NC(=O)c2cc(C34CC5CC(CC(C5)C3)C4)[nH]n2)ccc1O	PAFAH1B2 FP inh 30.4
C=CCn1c(SCC(=O)N2c3ccccc3Sc3ccccc32)nnc1-c1ccco1	none
COc1cc(C(C)=O)ccc1OCC(O)CN(CCO)Cc1ccccc1 (stereo not drawn)	pPAFAH FP inh 32
O=C(COc1ccc(Cl)cc1)NC1=NN(c2ccccc2)C(=O)C1	PAFAH1B2 FP inh 68
CCC(=O)Nc1sc2c(c1C(N)=O)CCC2	none
O=C1C(O)=C(O)C(=O)c2ccccc21	PAFAH1B3 inh 30
Cc1ccc(C2=NC(=O)/C(=C/c3cc(O)c(O)c(Br)c3)S2)cc1	PAFAH1B2 FP inh 37, PAFAH1B3 inh 48, PAFAH2 FP inh 78 (no result: pPAFAH FP inh)
Cc1ccc(S(=O)(=O)NCCC(=O)N2CCCCCCC2)cc1	none
CNC(=O)COC(=O)/C=C/c1ccco1	none
CC(NCc1cccc(OCc2ccccc2)c1)C(O)c1ccccc1 (stereo not drawn)	none
Cc1cc(OCC(=O)NNC(=O)c2cccnc2)cc(C)c1Cl	none (no result: pPAFAH FP inh)
COc1cc(/C=N/NC(=O)c2cc(C3CC3)[nH]n2)ccc1O	none
CS(=O)(=O)c1ccc(Cl)c(NC(=O)COC(=O)c2ccc(-n3cnnn3)cc2)c1	none
O=C(NCc1cccnc1)c1ccc(NS(=O)(=O)c2cccc([N+](=O)[O-])c2)cc1	none
C[C@@H]1Cn2cnc(C(=O)N[C@@H](Cc3c[nH]c4ccccc34)C(=O)OC(C)(C)C)c2C(=O)N1	none (no result: PAFAH1B2 FP inh, pPAFAH FP inh, PAFAH1B3 inh, ATG4B inhibitor, PAFAH2 FP inh)
C#CCOCCOCCOCCNc1nc(N2CCN(C(=O)CCCCCCCCCCNC(=O)[C@@H](CCSC)n3cc(CCO)nn3)CC2)nc(N2CCN(C(=O)CCCCCCCCCCNC(=O)[C@H](CCCN=C(N)N)n3cc(C[C@@H](C)CC)nn3)CC2)n1	ATG4B inhibitor 45.7
COc1ccc(S(=O)(=O)N(CC(C)C)C2CCS(=O)(=O)C2)cc1OC (stereo not drawn)	none
CC(C)(C)c1cc(OC(=O)C2CCCC2)ccc1O	PAFAH1B2 FP inh 92
Cc1ccc(-n2cccc2C(=O)NS(=O)(=O)c2ccc(C)cc2)cc1	PAFAH1B2 FP inh 28.1
Nn1c(SCC(=O)Nc2nccs2)nnc1C1CC1	none
CC(C)(C)c1ccc(CCC(CC(=O)O)CC(=O)O)cc1	PAFAH1B2 FP inh 26.6
COc1ccc(S(=O)(=O)N2CCC3(CC2)OCCN3S(=O)(=O)c2ccc(C)cc2)cc1OC	none
CCOC(=O)c1c(C)n(-c2ccc(C)cc2)c2c(CC(C)=O)c(Br)c(OC)c(O)c12	none
O=C(Nc1cccc(C(F)(F)F)c1)c1cccc(NS(=O)(=O)c2ccc(Br)c(C(=O)O)c2)c1	none
Cc1ccc(NS(=O)(=O)c2cccc(C(=O)N/N=C/c3ccc4c(c3)OCCO4)c2)c(C)c1	pPAFAH FP inh 31.9
CC(C)Oc1ccc(C(CC(=O)O)Cc2ccccc2)cc1 (stereo not drawn)	none
CC(NC(=O)COC(=O)/C=C/c1ccc([N+](=O)[O-])cc1)c1ccccc1 (stereo not drawn)	none
CC1CCC2(CC1)SCC(=O)N2c1ccc(F)cc1 (stereo not drawn)	PAFAH1B2 FP inh 25
O=C(NC(C(=O)c1ccccc1)c1ccccc1)c1ccccc1 (stereo not drawn)	none (no result: pPAFAH FP inh)
C[C@@H]1CN([C@H](C)CO)C(=O)CCCn2nncc2CO[C@@H]1CN(C)S(=O)(=O)c1cccc(F)c1	none (no result: PAFAH1B2 FP inh, pPAFAH FP inh, PAFAH1B3 inh, ATG4B inhibitor, PAFAH2 FP inh)
CSC[C@H](NC(=O)COc1cc2c(c3oc(=O)cc(C)c13)CCC(C)(C)O2)C(=O)O	none
O=C(COC(=O)c1ccc([N+](=O)[O-])s1)NC(=O)NCc1ccccc1	PAFAH1B3 inh 30, PAFAH2 FP inh 40
Cc1cc(C)c(C(=O)COC(=O)c2nn(C)c(=O)c3ccccc23)cc1C	none
O/N=C/Cc1[nH]c2ccccc2c1-c1ccccc1	none
O=C(COC(=O)c1ccc([N+](=O)[O-])s1)NCCc1ccccc1	PAFAH1B3 inh 32, PAFAH2 FP inh 34
Oc1ccc(Br)cc1C=Nc1ccc2c3c(cccc13)CC2	pPAFAH FP inh 28
COc1cc(-c2ccc(Nc3ccccc3C(=O)O)c(OC)c2)ccc1Nc1ccccc1C(=O)O	PAFAH1B3 inh 28.7, PAFAH2 FP inh 54.0 (no result: pPAFAH FP inh)
CCc1n[nH]c(=S)n1/N=C/c1ccc(N(C)c2ccccc2)cc1	pPAFAH FP inh 26
O=C(NNS(=O)(=O)c1ccc(F)cc1)c1cc(Cl)ccc1O	PAFAH1B2 FP inh 26.2 (no result: pPAFAH FP inh)
Cc1ccccc1/C(N)=N/OC(=O)c1ccc(F)cc1	none
CN(C)S(=O)(=O)c1cccc(NC(=S)N/N=C/c2cccc(O)c2)c1	none
COc1ccc(C(=O)COC(=O)c2ccc(NC(C)=O)cc2)cc1[N+](=O)[O-]	none
O=c1cc(O)nc(SCc2ccc(Cl)cc2)[nH]1	PAFAH1B2 FP inh 56
CCCNC(=O)C1CC(=O)N(c2ccc(OCc3ccc(Cl)cc3)cc2)C1 (stereo not drawn)	PAFAH1B2 FP inh 30
O=C1NN(c2ccc(Cl)cc2)C(=O)/C1=C\c1ccc(-c2cccc(C(=O)O)c2)o1	PAFAH1B3 inh 27.0, PAFAH2 FP inh 36.1 (no result: pPAFAH FP inh)
O=C(COC(=O)c1ccc([N+](=O)[O-])s1)NNC(=O)c1ccccc1	PAFAH1B3 inh 36, PAFAH2 FP inh 36
COc1ccccc1NC(=O)c1ccc(NC(=O)COC(=O)C2CC2C)cc1 (stereo not drawn)	pPAFAH FP inh 33.9, PAFAH2 FP inh 42.9
COc1ccc(CNC(=O)CN(c2ccc(C)cc2)S(=O)(=O)c2c(C)nn(C)c2C)cc1	none
CCOc1ccccc1CNc1ccc(O)cc1	PAFAH1B3 inh 25.7, PAFAH2 FP inh 34.6 (no result: pPAFAH FP inh)
